Data taken from PubChem BioAssay.

Tests used:
[1] = system: Human papillomavirus type 1a protein E7 (residues 44-93); assay: small molecules binding HPV E7 44-93 – biochemical, small-molecule microarray, residues 44-93, 635 nm fluorescence, primary screen (AID 1108); conditions: fluorescence 635 nm, higher = more signal;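 note: E7 fragment applied at 1 µg/mL in TBST for 1 h at 4 C; score combines spot fluorescence with its signal to noise ratio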
[2] = hepatitis C replication reporter changes, two-sided – Huh7 cells, luciferase reporter, HCV replication inhibitor project, primary screen (AID 1109); conditions: Huh7 HCV replicon luciferase reporter, 48 h; higher = more signal;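 note: huh7 hepatoma cells harbouring a luciferase neomycin HCV replicon reporter; luciferase luminescence as measure of HCV replicon replication; test concentration not given here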
[3] = target: Left-right determination factor 2 (Homo sapiens) (UniProt O00292); assay: small molecules binding LEFTY2 protein – biochemical, small-molecule microarray, 635 nm fluorescence scan, primary screen (AID 1110); conditions: higher = more signal
Chain of Left-right determination factor 2 (Homo sapiens) (O00292 whole entry, looked up): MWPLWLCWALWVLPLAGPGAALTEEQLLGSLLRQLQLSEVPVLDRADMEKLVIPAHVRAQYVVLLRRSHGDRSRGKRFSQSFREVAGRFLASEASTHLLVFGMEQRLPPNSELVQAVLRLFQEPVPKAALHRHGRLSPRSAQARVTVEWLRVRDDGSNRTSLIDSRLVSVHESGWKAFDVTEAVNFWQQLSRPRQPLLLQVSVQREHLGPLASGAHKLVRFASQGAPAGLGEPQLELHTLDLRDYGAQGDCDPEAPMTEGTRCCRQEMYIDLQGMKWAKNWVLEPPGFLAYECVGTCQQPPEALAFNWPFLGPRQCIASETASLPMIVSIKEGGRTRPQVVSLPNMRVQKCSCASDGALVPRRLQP

[4] = target: Calmodulin-1 (Homo sapiens) (UniProt P0DP23); assay: small molecules binding calmodulin-1 with EGTA – biochemical, small-molecule microarray, Cy5-labelled CALM1, profiling panel (AID 1111); conditions: Cy5-CALM1 binding fluorescence, higher = more signal;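 note: labelled calmodulin applied in Tris saline Tween buffer holding calcium plus EGTA and DTT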
[5] = target: Calmodulin-1 (Homo sapiens) (UniProt P0DP23); assay: small molecules binding Ca-loaded calmodulin-1 – biochemical, small-molecule microarray, Cy5-labelled CALM1, plus calcium, artefact control for SMM control-protein annotation, profiling panel (AID 1112); conditions: Cy5-CALM1 binding fluorescence, higher = more signal;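 note: score merges spot fluorescence with signal to noise from triplicate slides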
[6] = probe aWnt5a binding to arrayed compounds – biochemical, biotinylated probe, 635/667 nm fluorescence, primary screen (AID 1113); conditions: small-molecule microarray, higher = more signal;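 note: score merges 667 nm fluorescence intensity with signal-to-noise per printed feature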
[7] = probe aShh binding to arrayed compounds – biochemical, biotinylated probe, 635/667 nm fluorescence, primary screen (AID 1114); conditions: small-molecule microarray, higher = more signal;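 note: probe is biotin-labelled aShh protein from a stem cell growth factor screen; measures binding of labelled protein to compounds printed on the slide; score merges feature fluorescence at 667 nm with signal-to-noise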
[8] = probe aNog binding to arrayed compounds – biochemical, biotinylated probe, 635/667 nm fluorescence, primary screen (AID 1115); conditions: small-molecule microarray, higher = more signal;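 note: probe is biotinylated aNog protein used at 0.15 µg/mL for 1 h at 4 C; z-score combines 667 nm fluorescence of each spot with its signal to noise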
[9] = target: Torsin-1A-interacting protein 1 (Homo sapiens) (UniProt Q5JTV8); assay: compound microarray binding of lysate hLAP1 – cell lysate, small-molecule microarray, COS7 lysate, 635/667 nm fluorescence, primary screen (AID 1116); conditions: 635 nm fluorescence, higher = more signal
Chain of Torsin-1A-interacting protein 1 (Homo sapiens) (Q5JTV8 whole entry, looked up): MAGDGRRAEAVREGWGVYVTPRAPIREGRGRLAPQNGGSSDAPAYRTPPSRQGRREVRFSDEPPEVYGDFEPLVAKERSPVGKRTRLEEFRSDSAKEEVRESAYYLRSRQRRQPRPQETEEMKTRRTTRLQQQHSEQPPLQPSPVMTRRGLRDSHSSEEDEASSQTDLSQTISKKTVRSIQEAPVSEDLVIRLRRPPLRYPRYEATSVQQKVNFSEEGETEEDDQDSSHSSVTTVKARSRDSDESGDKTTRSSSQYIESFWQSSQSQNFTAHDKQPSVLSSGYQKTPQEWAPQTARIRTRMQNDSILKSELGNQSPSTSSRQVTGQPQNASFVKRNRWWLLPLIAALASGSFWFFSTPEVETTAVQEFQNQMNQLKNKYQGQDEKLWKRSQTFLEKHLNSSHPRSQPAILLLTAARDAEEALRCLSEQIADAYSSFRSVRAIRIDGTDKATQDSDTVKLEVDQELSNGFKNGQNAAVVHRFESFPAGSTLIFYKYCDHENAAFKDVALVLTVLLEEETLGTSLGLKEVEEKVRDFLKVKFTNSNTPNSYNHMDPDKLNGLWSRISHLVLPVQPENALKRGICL

[10] = target: Alpha-bungarotoxin (Bungarus multicinctus) (UniProt P60615); assay: compounds binding labelled alpha-BTX control protein – biochemical, small-molecule microarray, Alexa647 label, 635/667 nm fluorescence, artefact control for SMM control protein annotation, profiling panel (AID 1117); conditions: alpha-BTX-A647 binding fluorescence, higher = more signal
Chain of Alpha-bungarotoxin (Bungarus multicinctus) (P60615 whole entry, looked up): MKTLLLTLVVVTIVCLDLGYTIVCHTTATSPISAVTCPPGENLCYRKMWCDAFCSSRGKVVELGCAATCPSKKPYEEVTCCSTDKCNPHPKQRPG

Row | SMILES | composite z-score [1] | z-score [2] | composite z-score [3] | composite z-score [4] | composite z-score [5] | composite z-score [6] | composite z-score [7] | composite z-score [8] | composite z-score [9] | composite z-score [10]
1 | CCCC1(C(=O)OC)C=C2C(=C(C(C)C)C(=O)C2C)CN1 (stereo not given) | -0.311 | -0.808 | -0.557 | 0.312 | 0.771 | 0.0375 | 0.381 | 0.658 | 2.29 | -0.593
2 | Cc1ccc(S[C@]2(C(=O)NC(C)C)CC(=O)N(Cc3ccccc3)[C@@H]2c2ccc(CO)cc2I)cc1 | -0.0832 | -1.78 | -1.13 | 0.129 | 0.454 | -0.172 | 0.0711 | 0.813 | -0.426 | -0.684
3 | C=C(/C=C\CNS(=O)(=O)c1ccc(C)cc1)[C@H](O)[C@H]1CCCN1S(=O)(=O)c1ccccc1[N+](=O)[O-] | -0.251 | -3.55 | 0.318 | -0.337 | -0.477 | -0.0405 | -0.138 | -0.219 | 0.612 | 0.293
4 | CC(C)(C)OC(=O)CC[C@@]1(C(=O)N2CCOCC2)N=C(c2ccc(OCCCO)cc2)O[C@@H]1c1ccccc1CN=[N+]=[N-] | 1.46 | 0.265 | 0.0254 | 2.04 | 0.742 | 0.281 | 0.0875 | 2.13 | 3.31 | 0.986
5 | C=CC[C@H](OC(=O)Nc1ccc(SC)cc1)c1ccc(O)c(F)c1 | -0.419 | 0.599 | -0.722 | -0.652 | -0.328 | -0.147 | -0.0709 | -0.267 | 1.82 | -0.165
6 | CCOC(=O)C1=CC[C@@H](c2ccccc2)N(S(=O)(=O)c2ccc(C)cc2)[C@@H]1C#N | 1.32 | -1.72 | 0.0775 | 1.2 | 0.325 | 0.0438 | 0.14 | 0.404 | 0.349 | 0.786
7 | CN1C2C=C(c3ccc(CO)cc3)C(C3C(=O)N(C(N)=O)C(=O)C32)C1C1CC1 (stereo not given) | 0.249 | -0.31 | -0.423 | -0.273 | -0.915 | -0.176 | -0.229 | -0.226 | 0.192 | 0.334
8 | CC(C)c1ccc(NN2C(C(O)C(C)c3ccccc3)C=CC3C(=O)N(c4ccccc4)C(=O)C32)cc1 (stereo not given) | -0.377 | 1.63 | 0.162 | 2.61 | 1.35 | 0.474 | 0.252 | 2.01 | 2.3 | 2.13
9 | COCCOC(=O)N1C(=O)[C@@]2(c3cc(C#CC4(O)CCCCCC4)ccc31)[C@H](C(N)=O)[C@H]1C(=O)O[C@H](c3ccccc3)[C@H](c3ccccc3)N1[C@@H]2c1ccc(OCCO)cc1 | 0.688 | -2.61 | 0.73 | 1.49 | 0.527 | -0.0364 | 0.407 | 0.176 | 0.883 | 1.61
10 | O=C1NC(=O)C2C1C=CC(C(O)C(c1ccccc1)c1ccccc1)N2Nc1ccccn1 (stereo not given) | -1.31 | -0.246 | 0.702 | -0.67 | 0.295 | 0.278 | -0.119 | 0.328 | 1.63 | -0.143
11 | COC(=O)[C@@]1(Cc2ccccc2)[C@H]2c3cc(C(=O)N(C)C)n(Cc4nc5ccccc5[nH]4)c3C[C@H]2CN1C(=O)c1ccccc1 | 1.33 | 0.401 | -0.4 | 0.492 | 1.2 | 0.0328 | 0.108 | 2.16 | 1.62 | 1.3
12 | CCCCCN1CC=CC23O[C@@H]4/C=C\CCCOC(=O)C4[C@H]2C(=O)N(CCCCCO)[C@@H]3C1=O (stereo not given in full) | -0.735 | -0.831 | -1.08 | -0.517 | -0.97 | -0.224 | 0.0121 | -0.121 | -1.28 | -0.543
13 | COCCOC(=O)N1C(=O)[C@@]2(c3cc(C#CCCO)ccc31)[C@H](C(=O)N1CCN(c3ncccn3)CC1)[C@H]1C(=O)O[C@H](c3ccccc3)[C@H](c3ccccc3)N1[C@@H]2c1ccc(OCCO)cc1 | 1.46 | -1.21 | 0.6 | 1.26 | 0.0318 | 0.0633 | 0.0469 | 0.234 | 0.867 | 1.95
14 | O=C1O[C@@H](c2ccccc2)[C@@H](c2ccccc2)N2[C@@H](c3ccccc3OCCO)[C@]3(C(=O)Nc4ccc(C#CC5(O)CCCCCC5)cc43)[C@@H](C(=O)N3CCCCCCC3)[C@H]12 | 1.61 | -2.22 | 1.87 | 3.06 | 1.82 | 1.65 | 3.04 | 3.8 | 5.6 | 4.54
15 | N#Cc1ccc(NN2C(C(O)c3ccc(B(O)O)cc3)C=CC3CN(c4ccccc4)C(=O)C32)cc1 (stereo not given) | -0.664 | 0.277 | -0.193 | 0.0251 | -0.408 | -0.144 | -0.237 | -0.196 | 0.11 | -0.0348
16 | COc1c(C)cc(-c2nc(-c3ccccc3)c3c(c2C)CO[Si]3(C(C)C)C(C)C)cc1C | 0.0725 | -0.77 | 0.513 | 0.0032 | 0.154 | -0.0478 | -0.0769 | 0.239 | -0.0032 | -0.0073
17 | O=C1OCC=C[C@H]2OC34C=CCN(Cn5nnc6ccccc65)C(=O)[C@H]3N(CCO)C(=O)[C@@H]4[C@@H]12 (stereo not given in full) | 0.316 | -0.105 | -1.41 | -0.157 | 0.62 | -0.148 | -0.0192 | 0.0963 | -0.0193 | -2.05

Row | SMILES | composite z-score [1] | z-score [2] | composite z-score [3] | composite z-score [4] | composite z-score [5] | composite z-score [6] | composite z-score [7] | composite z-score [8] | composite z-score [9] | composite z-score [10]
18 | [N-]=[N+]=NCc1ccccc1[C@H]1OC(c2ccc(OCCCO)cc2)=N[C@@]1(Cc1ccccc1N=[N+]=[N-])C(=O)N1CCOCC1 | 1.39 | -2.2 | -0.267 | 1.86 | 0.642 | 0.0115 | 0.539 | 1.44 | 0.506 | 1.4
19 | O=C1NC(=O)C2C1C=CC(C(O)C(O)CO)N2Nc1ccccn1 (stereo not given) | 0.492 | 0.538 | 0.322 | 0.339 | -0.635 | 0.0502 | -0.0035 | -0.201 | 0.0465 | 0.315
20 | CN1C(=O)C2CC=C(C3=CCO[C@@H]3[C@H]3CCCN3S(=O)(=O)c3ccccc3[N+](=O)[O-])CC2C1=O (stereo not given in full) | -0.351 | -0.0844 | -0.377 | -0.194 | -0.0107 | -0.242 | -0.2 | -0.0116 | 0.0183 | 0.0302
21 | COC(=O)C1=CC(c2ccc(CO)cc2)=CC(C2CC2)N(Cc2cc3c(cc2Br)OCO3)C=C1C(=O)OC (stereo not given) | 1.32 | -1.41 | 0.568 | 2.06 | 0.631 | 0.0251 | 0.254 | 0.564 | 2.15 | 2.47
22 | CCCC[C@@H](O)C1=C(C)Cn2c(=O)n(-c3ccccc3)c(=O)n2[C@H]1CO | -0.867 | 0.384 | 0.0031 | -0.737 | -0.122 | -0.117 | -0.221 | 0.115 | 0.105 | -0.409
23 | [N-]=[N+]=NCc1ccccc1[C@H]1OC(c2ccc(OCCCO)cc2)=N[C@@]1(Cc1ccccc1N=[N+]=[N-])C(N)=O | 1.44 | -1 | 0.373 | 1.1 | 0.613 | 0.117 | -0.111 | 0.924 | 0.154 | 1.03
24 | COc1ccc([Si](C)(C)[C@H]2[C@H](CC(=O)N(CCO)Cc3ccccc3)O[C@@]3(C(=O)N(Cc4ccc(N5C(=O)c6cccc7cccc5c67)cc4)c4ccccc43)[C@@H]2C)cc1 | 1.28 | -3.78 | 0.544 | 0.605 | 0.103 | 0.0495 | 0.19 | 0.945 | 0.869 | 0.753
25 | C=C(COC)C(=O)CC[C@H](OC(C)=O)c1ccc(CO)o1 | -1.05 | 0.272 | 0.451 | 0.44 | -1.07 | -0.152 | -0.0709 | -0.273 | -0.534 | 0.706
26 | C=CCC(OC(C)=O)[C@@H]1[C@@H](N(Cc2cccc3ccccc23)C(=O)c2ccc(C)cc2)c2cc(OCCCO)ccc2N1C(=O)Cc1ccc2ccccc2c1 (stereo not given in full) | -0.857 | 0.198 | -0.163 | 1.1 | 0.709 | -0.0718 | -0.0553 | 0.0588 | 0.54 | 0.273
27 | CCCCN1CC=CC23O[C@@H]4C=CCCOC(=O)C4[C@H]2C(=O)N(CCO)[C@@H]3C1=O (stereo not given in full) | -0.548 | -0.161 | -1.02 | -0.555 | -0.436 | -0.298 | 0.149 | -0.249 | -0.997 | -0.363
28 | CC(C)c1ccc(NN2C(C(O)C3CCCCC3)C=CC3C(=O)N(c4ccccc4)C(=O)C32)cc1 (stereo not given) | 0.324 | -0.482 | 0.176 | 2.23 | 0.842 | 0.0219 | -0.144 | 0.302 | 0.678 | 1.9
29 | CC(C)(C)OC(=O)N1[C@@H](C=C(Br)Br)COC1(C)C | 0.943 | -0.213 | 0.514 | -0.177 | -0.41 | -0.0944 | -0.167 | 0.0051 | 1.29 | 0.398
30 | [N-]=[N+]=NCc1ccccc1C[C@@]1(C(N)=O)N=C(c2ccc(OCCCO)cc2)O[C@@H]1c1ccccc1N=[N+]=[N-] | 1.05 | -0.489 | -0.654 | 1.09 | 0.237 | 0.0088 | 0.199 | -0.561 | 1.71 | 0.775
31 | CCCCC=C[C@@H](NC(=O)C(C)(C)C)c1ccccc1 | 1.28 | -3.07 | 0.466 | 0.815 | 0.113 | 0.0357 | 0.54 | 0.863 | -0.334 | 0.82
32 | COC(=O)[C@@]1(Cc2ccc(F)cc2)[C@H]2c3cc(C(=O)N4CCCC4)n(CCSCCO)c3C[C@H]2CN1C(=O)c1ccccc1 | 1.2 | -1.24 | -0.721 | 1.34 | 0.318 | 0.0914 | 1.08 | 1.56 | 0.403 | 0.566
33 | C=CCNC(=O)[C@@H]1[C@H]2C(=O)O[C@H](c3ccccc3)[C@H](c3ccccc3)N2[C@H](c2ccc(OCCO)cc2)[C@@]12C(=O)N(C(=O)OCCOC)c1ccccc12 | 1.11 | -0.945 | 0.47 | 0.789 | 0.132 | -0.096 | 0.0639 | -0.103 | 1.58 | 1.04
